This is an account of results in PubChem BioAssay (NCI).

SMILES strings stand for the structures. The panel holds about 83,000 compounds, 20% with a hit somewhere; the sample as a whole holds those more often.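 Percent growth is the endpoint: 0 to 100 indicates growth inhibition (40 means 60% inhibition), 0 means no net growth, and negative values indicate cell death.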 A number with no mark means an inactive call. Active and inactive are the calls of the source. Rule for the calls: active = growth percent below 10; inactive = the rest.

Among the test systems are DU-145 prostate; K-562 leukemia; MALME-3M melanoma; MDA-MB-231 breast; RXF 393 renal; SF-268 CNS; SF-295 CNS; SF-539 CNS; UACC-257 melanoma; M14 melanoma; HCT-15 colon; HT29 colon; SNB-75 CNS; SNB-19 CNS; U251 CNS; PC-3 prostate; SK-MEL-5 melanoma; UACC-62 melanoma; LOX IMVI melanoma; SK-MEL-28 melanoma.
What all share (test): NCI-60 one-dose screen, 48 h (100 = growth as untreated, 0 = no growth, -100 = all killed)
What all share (conditions): 10 µM unless noted

As for `CNC1=CC(=O)c2c(C(=O)OC)c(C)[n+]([O-])c(C)c2C1=O`, the growth in the assay with DU-145 prostate was 68.7%; in the assay with K-562 leukemia, 71%; in the assay with MALME-3M melanoma, -46.2% (active); in the assay with MDA-MB-231 breast it was 63.8%; in the assay on RXF 393 renal, 74.4%; with SF-268 CNS, 89.2%. Also, the growth in the assay on SF-295 CNS was 86.4%; in the assay on SF-539 CNS, 83.8%; with UACC-257 melanoma, 49.3%; in the assay with M14 melanoma, 24%; with HCT-15 colon, 49.1%; in the assay with HT29 colon it was 16.5%. Besides, the growth in the assay on SNB-75 CNS was 147%; with SNB-19 CNS it was 81.5%; in the assay with U251 CNS it was 64%; in the assay with PC-3 prostate it was 61.9%; with SK-MEL-5 melanoma, -47.9% (active); in the assay on UACC-62 melanoma it was 27.3%. The growth was 34.4% in the assay with LOX IMVI melanoma and 96.3% in the assay on SK-MEL-28 melanoma.
Consider `Cc1ccc(C(=O)Nc2cccc(C#Cc3cccc4[nH]nc(N)c34)c2)cc1C(F)(F)F`, for which the growth in the assay with DU-145 prostate was 78.4%; in the assay on K-562 leukemia, 6.95% (active); in the assay with MALME-3M melanoma, 6.04% (active); in the assay on MDA-MB-231 breast it was 55.4%; in the assay with RXF 393 renal, 41.2%; in the assay with SF-268 CNS, 60.8%. The growth in the assay on SF-295 CNS is 78.1%; in the assay with SF-539 CNS it was 8.47% (active); with UACC-257 melanoma, 68%; in the assay with M14 melanoma, 21.6%; with HCT-15 colon, 48.9%; with HT29 colon, 27.3%. Moreover, the growth in the assay on SNB-75 CNS was 88.4%; with SNB-19 CNS, 113%; in the assay with U251 CNS, 81.5%; in the assay with PC-3 prostate, 69.8%; in the assay on SK-MEL-5 melanoma, 73.3%; in the assay on UACC-62 melanoma it was 41.1%. For the same molecule, the figures for the growth in the assay with LOX IMVI melanoma and in the assay with SK-MEL-28 melanoma were 25.4% and 41.7%, respectively.
On to `COc1cc(OC)c2sc(-c3ccc(-n4cncc4-c4cc(OC)c(OC)c(OC)c4)cc3)nc2c1`, for which the growth in the assay with DU-145 prostate was 78.3%; in the assay on K-562 leukemia it was 45.7%; in the assay on MALME-3M melanoma it was 61.7%; in the assay on MDA-MB-231 breast it was 54.4%; in the assay on RXF 393 renal, 4.25% (active); in the assay with SF-268 CNS, 61%. The growth is 60.6% in the assay on SF-295 CNS; 62.1% in the assay with SF-539 CNS; 59.8% in the assay on UACC-257 melanoma; 69% with M14 melanoma; 41.3% in the assay on HCT-15 colon; 44.5% with HT29 colon. Moreover, the growth in the assay on SNB-75 CNS was 82.9%; in the assay with SNB-19 CNS, 49.7%; in the assay on U251 CNS, 43.1%; in the assay with PC-3 prostate, 34.4%; in the assay with SK-MEL-5 melanoma, 20.9%; with UACC-62 melanoma, 43.8%. Also, the growth is 57.7% in the assay with LOX IMVI melanoma and 73% in the assay with SK-MEL-28 melanoma.
On to `C/C=C(/C)n1cnc2c(Nc3ccccn3)nc(Cl)nc21`, for which the growth with DU-145 prostate is 109%; in the assay with K-562 leukemia, 95.6%; in the assay with MALME-3M melanoma, 106%; with MDA-MB-231 breast, 107%; with RXF 393 renal it was 105%; with SF-268 CNS, 99.2%. The growth was 104% with SF-295 CNS; 102% in the assay with SF-539 CNS; 97.6% in the assay with UACC-257 melanoma; 101% in the assay with M14 melanoma; 103% with HCT-15 colon; 98.1% with HT29 colon. For the same molecule, the growth in the assay on SNB-75 CNS was 87.9%; in the assay on SNB-19 CNS, 107%; with U251 CNS it was 99.8%; in the assay on PC-3 prostate, 95.3%; with SK-MEL-5 melanoma, 101%; with UACC-62 melanoma it was 95.8%. Besides, the growth with LOX IMVI melanoma was 95.3%; with SK-MEL-28 melanoma, 105%.
Take `O=C(CC(=O)Nc1cccc(C(=O)O)c1)Nc1cccc(C(=O)O)c1`: the growth was 121% in the assay on DU-145 prostate; 111% in the assay on K-562 leukemia; 104% in the assay on MALME-3M melanoma; 104% with MDA-MB-231 breast; 111% in the assay with RXF 393 renal; 104% in the assay with SF-268 CNS. In addition, the growth was 106% in the assay on SF-295 CNS; 90.5% with SF-539 CNS; 97.7% with UACC-257 melanoma; 96.6% in the assay on M14 melanoma; 106% with HCT-15 colon; 97.6% in the assay on HT29 colon. Moreover, the growth in the assay with SNB-75 CNS is 73.3%; in the assay on SNB-19 CNS it was 102%; in the assay on U251 CNS, 104%; with PC-3 prostate, 92.5%; in the assay with SK-MEL-5 melanoma, 100%; in the assay on UACC-62 melanoma, 94.6%. Also, the results for the growth with LOX IMVI melanoma and with SK-MEL-28 melanoma were 103% and 100%, respectively.
Regarding `Cc1nc2sc(C(=O)Nc3cccc(Br)c3C)c(N)c2cc1C(O)c1ccccc1` (stereo not given), the growth was 6.13% (active) in the assay on DU-145 prostate; 6.3% (active) in the assay with K-562 leukemia; 56.9% in the assay with MALME-3M melanoma; 3.16% (active) in the assay with MDA-MB-231 breast; 37.9% in the assay on RXF 393 renal; 16.3% with SF-268 CNS. Also, the growth in the assay on SF-295 CNS was 20.5%; with SF-539 CNS it was 1.41% (active); with UACC-257 melanoma, 52%; with M14 melanoma, 9.77% (active); in the assay on HCT-15 colon it was 10.8%; in the assay with HT29 colon it was 9.11% (active). Also, the growth with SNB-75 CNS was 52.6%; in the assay with SNB-19 CNS, 25.4%; in the assay on U251 CNS, 2.74% (active); in the assay on PC-3 prostate, 18.3%; in the assay with SK-MEL-5 melanoma it was -50.9% (active); in the assay on UACC-62 melanoma, 18.5%. The values for the growth in the assay on LOX IMVI melanoma and in the assay with SK-MEL-28 melanoma were 16.3% and 55.9%, respectively.
Regarding `Cc1cccc(-c2nc(Nc3ccc4ncsc4c3)c3ccccc3n2)n1`, the growth is 90.6% with DU-145 prostate; 28.5% in the assay on K-562 leukemia; 102% in the assay on MALME-3M melanoma; 101% with MDA-MB-231 breast; 78.8% in the assay on RXF 393 renal; 98% in the assay with SF-268 CNS. The growth was 88.7% with SF-295 CNS; 98.1% in the assay on SF-539 CNS; 81.4% with UACC-257 melanoma; 64% with M14 melanoma; 70.7% in the assay on HCT-15 colon; 43.1% in the assay with HT29 colon. Also, the growth is 105% in the assay with SNB-75 CNS; 102% with SNB-19 CNS; 77% in the assay on U251 CNS; 14.7% in the assay with PC-3 prostate; 42.4% in the assay on SK-MEL-5 melanoma; 80.8% with UACC-62 melanoma. Besides, the growth is 93.2% in the assay on LOX IMVI melanoma and 98.2% in the assay with SK-MEL-28 melanoma.
